For orientation: inhibition means the relative decrease from the control value, in per cent.

SMILES strings stand for the structures. The whole screen tested about 110,000 compounds, of which about 420 (0.38%) were called active. Rule as the data show it: active = inhibition above about 30% (passing the limit was not always enough); inconclusive = no clear call, values can overlap the other calls. The full list was thinned out, with actives kept by preference.

This assay concerns RmlC (dTDP-4-dehydrorhamnose 3,5-epimerase) and RmlD (dTDP-4-dehydrorhamnose reductase), coupled enzyme assay. The experiment in a line: RmlC and RmlD coupled enzyme inhibitors, primary screen, biochemical, 384-well, compound mixtures, retest (AID 1532). To be noted: 384-well mixture HTS, at 5.5 µM, stronger effect = higher value.
Setting [1] is: measured here: mean retest inhibition.

For `CN1CCN(C(CNS(=O)(=O)c2cccs2)c2cccnc2)CC1` (stereo unspecified), the inhibition was -1.39% (inactive).

In the case of `C[C@@H]1CC[C@]2(O[C@@H](CCO)C[C@H](O)[C@H]2O)O1`, the inhibition was -20.2% (inactive).

As to `C#CCOCCOCCOCCNc1nc(N2CCN(C(=O)[C@H](CCC(=O)O)n3cc(C(N)CO)nn3)CC2)nc(N2CCN(C(=O)[C@H](CCCCN)n3cc(C(N)CC(C)C)nn3)CC2)n1` (stereo partly specified), the inhibition was 12.9% (inactive).

Regarding `CC(C)(C)n1nc(Cc2cccc3ccccc23)c(C#N)c1N`, the inhibition was -12.7% (inactive).

Take `C#CCOCCOCCOCCNc1nc(N2CCN(C(=O)[C@H](CCC(=O)O)n3cc(C(N)CO)nn3)CC2)nc(N2CCN(C(=O)[C@H](CCCCN)n3cc(C(N)[C@H](C)CC)nn3)CC2)n1` (stereo partly specified): the inhibition is 2.59% (inactive).

With `COC(=O)CCCC1=CC2=CC(=O)C(C)(OC(=O)c3cccs3)C(=O)C2=CN1c1cccc(C#N)c1` (stereo unspecified), the inhibition was -9.55% (inactive).

Consider `COC(C[C@@H]1O[C@@H]1C(=O)[C@H](C)OCc1ccccc1)OC`, for which the inhibition is -11.7% (inactive).

Turning to `c1ccc(-c2cn3c(n2)CCc2ccc4cccnc4c2-3)cc1`, the inhibition was -52.8% (inactive).

Turning to `O=C(NCc1cc(C(F)(F)F)cc(C(F)(F)F)c1)C1CC(c2cccc(F)c2)=NO1` (stereo unspecified), the inhibition is 2.58% (inactive).

For `CC(C)CC(CO)N1CCN(C(=O)c2ccc(Cl)cc2Cl)CCC1=O` (stereo unspecified), the inhibition is -11.9% (inactive).

`c1ccc(-c2ccnc3nc(-n4cccc4)nn23)cc1`: the inhibition was -3.61% (inactive).

For `COC(=O)Cc1cc(=O)oc2c(C)c(O)ccc12`, the inhibition is 115% (active). The inhibition under setting [1] amounted to 108%.

With `COc1ccc(-c2csc(N3CCN(Cc4ccc5c(c4)OCO5)CC3)n2)cc1`, the inhibition is 25.8% (inactive).

For the molecule `CCCc1cc(=O)oc2c(C)c(O)c(CN3CCCCC3)cc12`, the inhibition was 125% (inactive). For the same molecule, under setting [1], the inhibition was found to be 66.6%.

Take `Cc1cn(C)c(=O)n(C)c1=O`: the inhibition is -2.57% (inactive).

As to `COc1ccc(C#Cc2c(-c3ccc(OC)cc3)oc3ccc(-c4ccc5c(c4)OCO5)cc23)cc1`, the inhibition under setting [1] came to 110%.

Take `CCn1c(=N)c(S(=O)(=O)c2ccc(F)cc2)cc2c(=O)n3ccccc3nc21`: the inhibition is -13.4% (inactive).

For the molecule `COc1ccc(C(CC(=O)N2CCN(c3ccccc3)CC2)c2c(O)cc(OC)cc2OC)cc1` (stereo unspecified), the inhibition is 0.73% (inactive).

Turning to `CC(=O)Nc1ccc(NC(=O)c2sc3nc4c(c(-c5ccc(C)cc5)c3c2N)CCC4)cc1`, the inhibition was 47.9% (active). Also, the inhibition under setting [1] was found to be 82.8%.

Take `Cc1ccc(-c2cc(=O)c3ccc(F)cc3[nH]2)cc1`: the inhibition was -13.2% (inactive).

Regarding `c1ccc(-c2cn3cccnc3n2)cc1`, the inhibition was 70% (active). The inhibition under setting [1] came to 81.6%.

On to `COc1ccc(-c2cc3ccc(OCc4nn[nH]n4)cc3oc2=O)cc1`, for which the inhibition is 94.2% (inactive). Besides, the inhibition under setting [1] was determined as 82.7%.

In the case of `CN(C(=O)C1CCOC1)c1nnc(-c2cccnc2)s1` (stereo unspecified), the inhibition was -5.38% (inactive).

In the case of `O=C1CC2(CCCC2)Oc2ccc(Cl)cc21`, the inhibition was 2.74% (inactive).

Turning to `CCOC(=O)N1CCN(C(=O)c2cc3c(ccc4ccccc43)oc2=O)CC1`, the inhibition is 2.38% (inactive).

With `COc1ccc(CNC(=O)C2(CC3CC(c4ccccc4)=NO3)CCN(C(=O)c3cccc(O)c3)CC2)cc1` (stereo unspecified), the inhibition was -4.7% (inactive).

For the origin of these results see PubChem BioAssay AID1532 (PCMD, 2009).
